# Source: article PMC5540273 (PLoS ONE, 2017)
# How the values were obtained:
# Details in all cases: concentration: 1 μM, replicates: in singlicate; n = 1
# EPHB3 = tested on: EPHB3
# EPHB4 = tested on: EPHB4
# EPHB6 = tested on: EPHB6
# ERBB2 = tested on: ERBB2
# ERBB3 = tested on: ERBB3
# ERBB4 = tested on: ERBB4
# ERK1 = tested on: T1, ERK1
# T1 construct: gene MAPK3
# ERK2 = tested on: T2, ERK2
# T2 construct: gene MAPK1
# ERK3 = tested on: T3, ERK3
# T3 construct: gene MAPK6
# ERK4 = tested on: T4, ERK4
# T4 construct: gene MAPK4
# ERK5 = tested on: T5, ERK5
# T5 construct: gene MAPK7
# ERK8 = tested on: T6, ERK8
# T6 construct: gene MAPK15
# ERN1 = tested on: ERN1
# FAK = tested on: T7, FAK
# T7 construct: gene PTK2
# FER = tested on: FER
# FES = tested on: FES
# FGFR1 = tested on: FGFR1
# FGFR2 = tested on: FGFR2
# FGFR3 = tested on: FGFR3
# FGFR4 = tested on: FGFR4
# 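Further: KINOMEscan kinase panel screen.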
Structure (SMILES),%Inh (EPHB3) [%],%Inh (EPHB4) [%],%Inh (EPHB6) [%],%Inh (ERBB2) [%],%Inh (ERBB3) [%],%Inh (ERBB4) [%],%Inh (ERK1) [%],%Inh (ERK2) [%],%Inh (ERK3) [%],%Inh (ERK4) [%],%Inh (ERK5) [%],%Inh (ERK8) [%],%Inh (ERN1) [%],%Inh (FAK) [%],%Inh (FER) [%],%Inh (FES) [%],%Inh (FGFR1) [%],%Inh (FGFR2) [%],%Inh (FGFR3) [%],%Inh (FGFR4) [%]
Cc1cccc(-c2cc(-c3c[nH]nc3-c3ccccn3)ccn2)c1 [GW679395],25,22,74,19,0,36,0,0,0,19,0,0,0,0,4,0,0,0,0,4
Nc1ncnc2c1ncn2-c1ccc(Cl)cc1 [AH2635],3,7,10,53,1,50,0,0,18,0,0,0,0,0,26,0,0,0,8,0
COC(=O)c1c(-c2ccccc2)c2cc(C)ccc2c(=O)n1Cc1ccccc1,45,1,0,5,0,0,0,9,0,0,0,0,0,0,0,0,0,0,0,0
CCC(=O)c1c(-c2ccccc2)c2cc(Cl)ccc2c(=O)n1Cc1cc(C(=O)NC2CC2)n(C)n1,20,23,25,9,4,0,0,10,0,5,4,0,12,0,0,22,4,2,0,0
Nc1nccc2scc(-c3ccc4c(c3)CCN4C(=O)Cc3ccccc3)c12 [GSK2576924],4,22,88,31,0,8,0,0,0,33,10,0,15,0,16,0,0,0,27,7
COc1ccc(-c2cc3c(C)nc(N)nc3n([C@H]3CC[C@H](OCCO)CC3)c2=O)cn1,16,5,4,13,0,0,0,14,0,16,12,0,0,0,13,1,7,0,0,0
CCn1c(-c2ccoc2)nc2cnccc21 [SB-733887],17,0,26,8,14,0,0,0,12,11,0,0,0,0,20,0,0,0,0,20
Nc1n[nH]c2nnc(-c3ccccc3)c(-c3ccccc3)c12 [GW554060],43,8,17,27,16,32,0,0,3,0,0,50,7,0,21,0,4,25,32,1
Cc1nn2c(=O)cc(N3CCOCC3)nc2n1Cc1cccc(Cl)c1Cl [GSK2342769],16,16,0,0,0,0,0,0,0,5,0,18,0,0,14,6,1,30,15,5
Nc1n[nH]c2ncc(-c3ccccc3)cc12 [SB-517081],9,9,39,24,0,0,3,0,0,23,0,0,9,0,0,0,0,0,2,18
Cc1ccc(-c2ccc3c(ccc4sc5c(c43)NC[C@@H](C)N=C5N(C)C)n2)cn1,0,0,15,8,0,3,0,0,1,14,2,8,0,0,1,0,0,0,0,0
CCC(=O)c1c(-c2ccccc2)c2cc(Cl)ccc2c(=O)n1Cc1ccc(C(=O)O)cc1,5,0,0,16,0,0,0,5,0,0,0,0,0,0,0,5,0,0,0,0
COc1cc2ncn(-c3cc(OCCCc4ccccc4)c(C(N)=O)s3)c2cc1OC [GSK205189],0,6,39,12,0,0,5,3,0,0,0,3,0,0,10,0,0,9,16,0
Cc1nnc(-c2ccc(C)c(-c3ccc(C(=O)O)cc3)c2)o1 [GW608005],6,5,0,36,0,76,0,0,0,0,0,20,5,0,0,0,5,0,0,0
COc1cc(Nc2ccnc3ccc(C(F)(F)F)cc23)cc(OC)c1OC [GW577382],14,20,49,16,30,23,0,5,0,1,0,0,0,0,21,2,16,25,3,11
O=C1NC(=O)C(c2ccccc2)=C1Nc1cccc(O)c1 [SB-390534],0,0,0,0,0,3,0,0,0,0,0,0,0,0,0,0,11,0,10,1
Nc1ncnc2c1ncn2-c1cccc2ccccc12 [SKF-97184],0,0,0,10,26,41,0,0,0,0,0,9,0,0,0,0,12,0,0,0
CN(C)c1cc(-c2ccc3c(N)n[nH]c3c2)nc(N)n1 [GSK2219329],9,13,3,25,0,30,15,0,11,0,0,0,0,0,16,0,0,2,7,0
Cn1c(=O)c(F)c(Nc2ccc(I)cc2F)c2c(=O)n(OC[C@H](O)CO)cnc21,17,32,0,0,41,3,0,8,9,7,24,16,0,30,10,9,23,4,0,12
COC(=O)c1c(-c2ccccc2)c2cc(Br)ccc2c(=O)n1Cc1ccc(NC(=O)CCC(=O)O)cc1,19,13,14,57,0,0,0,29,3,3,13,0,20,0,0,9,0,0,0,0
C[C@@H]1CC[C@H](C(=O)NC2CCCCC2)CN1c1cc(-c2ccc3c(N)n[nH]c3c2)nc(N)n1 [GSK2291363],20,21,96.7,21,0,35,14,25,21,28,0,1,17,0,41,0,4,8,17,12
